“And” between values parts separate entries of the source, which are not always exact repeats. Equal values may be shown once. Out of some 5,500 compounds screened, about 2,000 (36%) were called active. Inconclusive results (about 18%) are left out. Rule as the data show it: active = normalized growth mostly below about 0.91 (no sharp cut-off); inconclusive = no clear call, values can overlap the other calls; inactive = mostly above about 0.92. The list shows a part of the results.
Test: chemical genetic growth profiling, strain panel (AID 1159580);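 also: tested at 20 µM; growth read once vehicle control cultures reached saturation at 30 °C; 1 = growth at the plate median or of vehicle wells; lower values mean less growth of the strain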
Details: S. cerevisiae deletion strains, growth OD

Measured: normalized growth

CCCCCCCCCCCC[C@H](C(=O)O)[C@@H](C)C(=O)O
active: locus YJL129C, strain trk1, stronger effect = lower value 0.797
inactive: locus YAL013W, strain DEP1, stronger effect = lower value 0.992 | locus YAL021C, strain ccr4, stronger effect = lower value 1.02 | locus YAL026C, strain drs2, stronger effect = lower value 0.952 | locus YAL030W, strain snc1, stronger effect = lower value 0.984 | locus YBL061C, strain skt5, stronger effect = lower value 0.982 | locus YBR009C, strain hhf1, stronger effect = lower value 0.994 | locus YBR021W, strain FUR4, stronger effect = lower value 0.995 | locus YBR023C, strain chs3, stronger effect = lower value 0.982 | locus YBR171W, strain sec66, stronger effect = lower value 0.936 | locus YBR229C, strain ROT2, stronger effect = lower value 0.993 | locus YBR231C, strain swc5, stronger effect = lower value 0.986 | locus YBR279W, strain paf1, stronger effect = lower value 0.976 | locus YCL011C, strain gbp2, stronger effect = lower value 0.995 | locus YCL016C, strain dcc1, stronger effect = lower value 0.996 | locus YCL029C, strain bik1, stronger effect = lower value 1.02 | locus YCL061C, strain MRC1, stronger effect = lower value 0.963 | locus YCL069W, strain vba3, stronger effect = lower value 0.975 | locus YCR088W, strain abp1, stronger effect = lower value 0.976 | locus YDL005C, strain med2, stronger effect = lower value 0.995 | locus YDL035C, strain GPR1, stronger effect = lower value 0.995 | locus YDL040C, strain nat1, stronger effect = lower value 0.977 | locus YDL074C, strain BRE1, stronger effect = lower value 0.986 | locus YDL101C, strain DUN1, stronger effect = lower value 1.02 | locus YDL134C, strain PPH21, stronger effect = lower value 0.993 | locus YDL185W, strain tfp1, stronger effect = lower value 1.03 | locus YDL192W, strain arf1, stronger effect = lower value 1.01 | locus YDR001C, strain nth1, stronger effect = lower value 0.966 | locus YDR069C, strain doa4, stronger effect = lower value 0.999 | locus YDR101C, strain arx1, stronger effect = lower value 1.01 | locus YDR137W, strain rgp1, stronger effect = lower value 0.929 | locus YDR150W, strain NUM1, stronger effect = lower value 0.998 | locus YDR159W, strain sac3, stronger effect = lower value 0.902 | locus YDR162C, strain NBP2, stronger effect = lower value 1.01 | locus YDR195W, strain ref2 0.98 | locus YDR297W, strain sur2, stronger effect = lower value 0.976 | locus YDR318W, strain mcm21, stronger effect = lower value 1.02 | locus YDR334W, strain swr1, stronger effect = lower value 0.985 | locus YDR335W, strain msn5, stronger effect = lower value 0.986 | locus YDR388W, stronger effect = lower value 1.01 | locus YDR392W, strain spt3, stronger effect = lower value 0.832 | locus YDR502C, strain sam2, stronger effect = lower value 1.02 | locus YEL003W, strain gim4, stronger effect = lower value 0.995 | locus YEL037C, strain rad23, stronger effect = lower value 0.976 | locus YEL061C, strain CIN8 (second series), stronger effect = lower value 0.957 | locus YEL061C, strain CIN8, stronger effect = lower value 0.988 | locus YER015W, strain faa2, stronger effect = lower value 0.985 | locus YER016W, strain bim1, stronger effect = lower value 0.984 | locus YER110C, stronger effect = lower value 1 | locus YER111C, strain swi4, stronger effect = lower value 0.938 | locus YER155C, strain BEM2 (second series), stronger effect = lower value 0.874 | locus YER155C, strain BEM2, stronger effect = lower value 0.979 | locus YER167W, strain BCK2, stronger effect = lower value 1.01 | locus YFR010W, strain ubp6, stronger effect = lower value 1.02 | locus YGL078C, strain dbp3, stronger effect = lower value 0.98 | locus YGL086W, strain mad1, stronger effect = lower value 1.01 | locus YGL167C, strain pmr1, stronger effect = lower value 0.943 | locus YGL173C, strain kem1, stronger effect = lower value 0.958 | locus YGL227W, strain vid30, stronger effect = lower value 0.975 | locus YGL240W, strain doc1, stronger effect = lower value 0.979 | locus YGL248W, strain PDE1, stronger effect = lower value 1 | locus YGL253W, strain hxk2, stronger effect = lower value 0.976 | locus YGR078C, strain PAC10, stronger effect = lower value 1.01 | locus YGR135W, strain pre9, stronger effect = lower value 1.01 | locus YGR229C, strain SMI1, stronger effect = lower value 0.999 | locus YGR252W, strain gcn5, stronger effect = lower value 1.05 | locus YHR013C, strain ard1, stronger effect = lower value 1.01 | locus YHR027C, strain rpn1, stronger effect = lower value 0.984 | locus YHR030C, strain SLT2, stronger effect = lower value 0.993 and 0.941 | locus YHR079C, strain IRE1 (second series), stronger effect = lower value 1 | locus YHR079C, strain IRE1, stronger effect = lower value 0.953 | locus YHR094C, strain hxt1, stronger effect = lower value 0.989 | locus YHR129C, strain ARP1, stronger effect = lower value 0.989 | locus YHR142W, strain chs7, stronger effect = lower value 1.02 | locus YHR200W, strain rpn10, stronger effect = lower value 1.02 | locus YIL066C, strain RNR3, stronger effect = lower value 0.992 | locus YIL073C, strain SPO22, stronger effect = lower value 1.06 | locus YIL125W, strain kgd1, stronger effect = lower value 0.997 | locus YIR030C, strain dcg1, stronger effect = lower value 1 | locus YJL092W, strain hpr5, stronger effect = lower value 0.967 | locus YJL095W, strain BCK1 (second series), stronger effect = lower value 0.992 | locus YJL095W, strain BCK1, stronger effect = lower value 1.01 and 0.953 | locus YJL115W, strain asf1, stronger effect = lower value 0.94 | locus YJL134W, strain LCB3, stronger effect = lower value 0.991 | locus YJL154C, strain vps35, stronger effect = lower value 0.99 | locus YJL164C, strain tpk1, stronger effect = lower value 0.999 | locus YJL166W, strain qcr8, stronger effect = lower value 0.992 | locus YJL168C, strain set2, stronger effect = lower value 1 | locus YJL187C, strain SWE1 (second series), stronger effect = lower value 1 | locus YJL187C, strain SWE1, stronger effect = lower value 0.971 | locus YJR043C, strain POL32, stronger effect = lower value 0.996 | locus YJR066W, strain TOR1, stronger effect = lower value 0.884
